Experimental data from PubChem BioAssay (NCI).
This is part of a sample that, as a whole, favours compounds with a hit. Of some 83,000 tested, about 20% had one in any assay.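 Negative percent growth values reflect cell death: -40 means 40% of the cells present at the start died, and -100 means all died.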 Values without a mark were called inactive. Active and inactive are the calls of the source. The calls were made as follows: active = growth percent below 10; inactive = the rest.

Tested on: HL-60(TB) leukemia
Assay: NCI-60 one-dose screen, 48 h (100 = growth as untreated, 0 = no growth, -100 = all killed)
Conditions: 10 µM unless noted

O=[N+]([O-])c1cc[n+]([O-])cc1
growth: 36.1%

COc1cc(Cc2cc(-c3ccccc3)nn(Cc3ccccc3)c2=O)cc(OC)c1OC
growth: 19.3%

COc1ccc(C(=O)NC(=O)Nc2ccc3c(c2)NC(=O)/C3=C\c2[nH]c(C)c(C(=O)O)c2C)cc1
growth: 95.2%

CCOC(=O)C1=C(CSC(=S)N(C2CCCCC2)C2CCCCC2)N(C)C(=O)NC1c1ccccc1 (configuration not stated)
growth: 15.3%

Cc1ccc(-n2nc3c(c(C#N)c2=O)CC(c2ccccc2[N+](=O)[O-])C([N+](=O)[O-])=C3O)cc1 (configuration not stated)
growth: 91.6%

Cc1cc(N2CCN(CC(=O)Nc3ccc4c(ccn4Cc4ccccc4)c3)CC2)nc(N2CCOCC2)n1
growth: 87.3%

Cc1cc(O)c(C(C)C)cc1N=O
growth: 66.1%

COc1cc(-c2nc(N3CCN(C)CC3)c3ccccc3n2)cc(OC)c1OC
growth: 67%

Cc1ccc(-c2cc3nc(C(Cl)Cl)nc(-c4cccnc4)n3n2)cc1
growth: 10.5%

COC(=O)/C(=C\c1ccc(OC)cc1)C(=O)N1c2ccccc2Sc2ccccc21
growth: 16.5%

CC1(C)CC[C@]23CC[C@]4(C)[C@H](CC[C@@H]5[C@@]6(C)C/C(=C/c7ccncc7)C(=O)C(C)(C)[C@@H]6CC[C@]54C)[C@H]2[C@H]1OC3
growth: 61%

O=C(Nc1ccc(OS(=O)(=O)c2ccc(F)cc2)cc1)c1ccc(Cl)cc1
growth: 90.9%

O=C(Nc1cnn2ccc(N3CCC[C@@H]3c3cc(F)ccc3F)nc12)N1CC[C@H](O)C1
growth: 126%

Cc1cccc(Oc2ccc(Nc3ncnc4ccc(NC(=O)CN5CCN(C)CC5)cc34)cc2Cl)c1
growth: -40.2% (active)

CCCCC(=O)N(c1ccc(Nc2c3ccccc3nc3cc([N+](=O)[O-])ccc23)cc1)S(C)(=O)=O
growth: 68.3%

CCSc1nc2ccccc2o1
growth: 97.5%

CC[C@]1(O)C[C@H]2CN(CCc3c([nH]c4ccccc34)[C@@](C(=O)OC)(c3cc4c(cc3OC)N(C=O)[C@H]3[C@@](O)(C(=O)OC)[C@H](OC(C)=O)[C@]5(CC)C=CCN6CC[C@]43[C@@H]65)C2)C1
growth: -25.1% (active)

Cc1cc(Nc2ccc(C(=O)N3CCCC3)cc2)nc(NCCCNc2ccnc3cc(Cl)ccc23)n1
growth: 84.4%

C=C(C)[C@@H]1CC[C@]2(C(=O)NC(C)=O)CC[C@]3(C)[C@H](CC[C@@H]4[C@@]5(C)CCCNC(C)(C)[C@@H]5CC[C@]43C)[C@@H]12
growth: -51.2% (active)

CC12CCC(O)CC1=CCC1C2CCC2(C)C3=NN=CC3CC12 (configuration not stated)
growth: 103%

O=C(/C=C/c1ccc([N+](=O)[O-])cc1)c1ccccc1
growth: 35.1%

Cc1cccc(Cc2cnc(NC(=O)CCCOc3ccc(Cl)cc3)s2)c1
growth: -34.2% (active)

COc1ccc(C(=O)N2CCN(C(=O)c3cc(OC)c(OC)c(OC)c3)CC2)cc1OCCCCOc1cc2c(cc1OC)C(=O)N1CCC[C@H]1C=N2
growth: 147%

O=C(CSc1nc(-c2ccc(Cl)cc2)cn1-c1ccc(Cl)cc1)c1ccc(Br)cc1
growth: 97.1%

O=C(Cn1nnc2ccccc21)N/N=C/c1c[nH]c2ccccc12
growth: 31.1%

COc1ccc(-c2nc3cc(C(=O)NC4CCCCC4)ccc3n2C2CCCCC2)cc1
growth: 79.1%

O=C(CN1C(=O)S/C(=C\c2ccccc2)C1=O)Nc1ncc(Cc2ccccc2Cl)s1
growth: 95.1%

CC1CCCN(CCCCCOc2ccc3oc4ccccc4c(=O)c3c2)C1 (configuration not stated)
growth: 45.5%

Cc1[nH]c(/C=C2\C(=O)Nc3ccc(F)cc32)c(C)c1C(=O)NC[C@H](O)CN1CCOCC1
growth: 4.41% (active)

COc1ccc(-c2c(-c3cc(OC)c4c(c3)OCO4)noc2N)cc1
growth: -7.49% (active)

CNCCCC12CCC(c3ccccc31)c1ccccc12
growth: 71%

COc1ccc2c(N)ncc(C#Cc3cc(C(=O)Nc4ccc(CN5CCN(C)CC5)c(C(F)(F)F)c4)cnc3C)c2c1
growth: 43.9%

Cc1ccc2nc3nc4ccc[nH]c4cc3c2c1
growth: 124%

O=[N+]([O-])c1cccc(/C=N\Nc2ccccc2)c1
growth: 20.1%

Nc1c(Cl)cccc1[N+](=O)[O-]
growth: 112%

N#Cc1ccc(C2C3=C(CCCC3=O)OC3=C2C(=O)c2ccccc2C3=O)cc1 (configuration not stated)
growth: -21.4% (active)

COc1ccc2c(c1)c(-c1cc(-c3cn(C)c4ccc(OC)cc34)on1)cn2C
growth: 101%
